This note sets out measurements from PubChem BioAssay AID2451 (National Center for Advancing Translational Sciences (NCATS), 2010).

The whole screen tested about 290,000 compounds, of which about 2,100 (0.72%) were called active. About 4% were inconclusive and are not listed. Only a selection was taken, and actives are over-represented in it overall. A number with no mark means an inactive call. Calls follow the shape of the dose curve; as a rule, active = well fitted inhibition curve with a large enough effect; inconclusive = small, poorly fitted or top-dose-only effect, or effect the other way; inactive = flat fitted curve, though single readings scatter.
% is scaled to controls: 0 for no effect and ±100 for the full control effect; potency is read from the fitted curve at half-maximal effect.

The assay deals with Fructose-bisphosphate aldolase (Giardia intestinalis (strain ATCC 50803 / WB clone C6)) (UniProt A8B2U2). Description: qHTS Assay for Inhibitors of Fructose-1,6-bisphosphate Aldolase from Giardia Lamblia. Also: nearly all actives have a fitted effect of over 55% in size. Particulars: purified Giardia FBPA; series mostly up to 59.6 µM; activity, negative = inhibition: at the top concentration. The source says: Assay Provider: Osnat Herzberg, University of Maryland
Chain of Fructose-bisphosphate aldolase (Giardia intestinalis (strain ATCC 50803 / WB clone C6)) (A8B2U2 whole entry, looked up): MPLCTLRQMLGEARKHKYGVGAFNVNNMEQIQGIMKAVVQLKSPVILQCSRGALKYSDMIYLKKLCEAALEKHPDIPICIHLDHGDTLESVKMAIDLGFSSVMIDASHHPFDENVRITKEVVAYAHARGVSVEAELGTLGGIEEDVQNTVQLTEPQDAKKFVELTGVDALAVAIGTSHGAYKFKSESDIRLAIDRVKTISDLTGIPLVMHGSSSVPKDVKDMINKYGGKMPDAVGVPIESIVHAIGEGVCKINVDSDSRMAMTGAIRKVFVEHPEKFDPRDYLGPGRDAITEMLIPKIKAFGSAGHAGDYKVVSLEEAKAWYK
The objective of this project is to obtain compounds that inhibit Giardia lamblia growth. G. lamblia is a human pathogen which afflicts impoverished nations; it is the most common cause of outbreaks of diarrhea in the United States. During the course of our study of potential drug targets in Giardia, we have identified the Class II (Zn2+ functions in electrophilic catalysis) fructose-1,6-bisphosphate aldolase (FBPA) as an excellent candidate for drug targeting. FBPA is a key glycolytic pathway enzyme, essential for G. lamblia survival. The human FBPA belongs to the Class I aldolases, which have a different substrate binding site structure and a radically different catalytic mechanism (employing a lysine-Schiff base intermediate). Therefore, affinity-based or mechanism-based inhibitors of the Giardia FBPA are expected not to interfere with the catalytic function of the human FBPA.
A glyceraldehyde-3-phosphate dehydrogenase/triose phosphate isomerase/NAD/arsenate coupled assay was adapted to the 1536-well HTP format for use in the primary screen. This was done by coupling it to a diaphorase/resazurin/resorufin reaction that can be monitored by fluorescence (excitation, 544 nm; emission, 590 nm). Compounds identified in this screen will be further evaluated by coupling the glycerol-3-phosphate/triose phosphate isomerase/NADH assay to a phenazine methosulfate/tetranitroblue tetrazolium color reaction. False positives due to the dehydrogenases and diaphorase inhibition will be eliminated, and selectivity assay will triage inhibitors of mammalian triose phosphate isomerase and the Class I FBPA. G. lamblia FBPA inhibitors identified by the in vitro analyses will be examined for growth inhibition of Giardia trophozoites, and for cytotoxicity in human cells.
Step,Parameter,Value,Description
1,Enzyme reagent,2 uL,40 nM FBPA
2,Compound,23 nL,3.68 nM-57.5 uM final concentration
3,Time,10 min,RT Incubation
4,Substrate/detection Reagent,2 uL,Substrate + enzyme coupling system + AmpLite Red kit
5,Time,20 min,RT Incubation
6,Detector,525 nm/598 nm (Fluorescence),ViewLux Fluorescence Read (Read 1)
1,Medium-binding black solid-bottom Kalypsys plates. FRD or Kalypsys dispenser, 2 uL of FBPA enzyme. Bottle kept at 4C.
2,Compound Library (10 mM ,1:5 dilution). Pin-transferred for a [final] range of 3.68 nM-57.5 uM.
4,FRD or Kalypsys dispenser, 2 uL of reaction mixture. Bottle kept at 4C and covered in foil to protect from light.
6,ViewLux Protocol 1194; Excitation filter wheel A (525/20 Pol; BODIPY TMR FP), Emission filter wheel B (598/25 S; BODIPY TMR FP S).
Keywords: Fructose-bisphosphate aldolase, FBPA , Giardia lamblia , Giardia, HTS, Inhibitors
As for `CCCCC(CC)CNCc1cccn1CCN1CCOCC1` (stereo unspecified), the “activity, negative = inhibition” value was -22.5%.
For `CC(C)Nc1ccc(-n2nc3ccccc3[n+]2[O-])cc1`, the “activity, negative = inhibition” value is -3.63%.
Turning to `COc1ccc(OC)c(Nc2nc(-c3ccc(O)c(O)c3)cs2)c1`, the Potency was 8.89 µM (active).
Consider `CCN(CC)c1ccc([N+](=O)[O-])c2cccnc12`, for which the “activity, negative = inhibition” value was -27.5%.
On to `Cc1ccc(SCC(CC(C)C)N2CCN(CCc3ccccc3)CCC2=O)cc1` (stereo unspecified), for which the “activity, negative = inhibition” value is 0.403%.
Take `COc1ccccc1C(=O)CSc1cccc[n+]1[O-]`: the “activity, negative = inhibition” value is 2%.
Consider `O=C(Nc1ccc([N+](=O)[O-])cc1)OCCc1ccccn1`, for which the “activity, negative = inhibition” value was 6.01%.
Turning to `C=CCc1cc(C)ccc1OCCCn1ccnc1`, the Potency was 25.1 µM (active).
For `Cc1nnc(N/N=C/c2cccs2)[nH]c1=O`, the “activity, negative = inhibition” value was -7.41%.
Turning to `Nc1ccc2nc3c(=O)[nH]c(=S)[nH]c3nc2c1`, the Potency is 3.54 µM (active).
For the molecule `COc1ccc(CN2CCN(Cc3ccc(OC)c(OC)c3OC)CC2)cc1`, the Potency was 14.1 µM (active).
`Cn1nnc(NC(=S)NC(=O)c2ccccc2)n1`: the Potency was 3.15 µM (active).
With `COCCN(CCOC)C(=S)Nc1ccccc1Cl`, the “activity, negative = inhibition” value was 3.46%.
For the molecule `CCOCCOC(=O)C(C)Oc1ccc(Oc2ncc(C(F)(F)F)cc2Cl)cc1` (stereo unspecified), the “activity, negative = inhibition” value was -9.6%.
The same measure, in the same setting: for `CN1CCN(Cc2ccc(OC(F)(F)F)cc2)CC1` the value was -8.47%.
Turning to `C=C(Br)Cn1c(CCCC)nc2ccccc21`, the “activity, negative = inhibition” value was 8.1%.
On the same count and under the same terms, for `COC(=O)[C@@H]1C[C@@]2(O)[C@H](O)[C@H](O)[C@H](O)C[C@H]2N1CC1CCCCC1` the value was -3.43%.
In the case of `CN1CCN(CCCCOc2ccccc2-c2ccccc2)CC1`, the Potency is 19.9 µM (active).
Turning to `CC(C)c1ccc(N(C(=O)c2ccco2)C(C(=O)NC2CCCC2)c2cccnc2)cc1` (stereo unspecified), the “activity, negative = inhibition” value was 7.96%.
Consider `CS(=O)(=O)N1CCc2cc(C(=O)Nc3ccccc3Br)ccc21`, for which the “activity, negative = inhibition” value is 10.4%.
As to `Cc1ccc(NC(=S)NCCc2ccc(Cl)cc2)c(C)c1`, the “activity, negative = inhibition” value was 0.528%.
`CC(=O)c1ccc(OCCN2CCOCC2)cc1`: the “activity, negative = inhibition” value is -22.4%.
For `O=C(c1n[nH]c2c1CCC2)N1CCCC(Nc2cccc(F)c2)C1` (stereo unspecified), the “activity, negative = inhibition” value was -1.71%.
Turning to `Cc1noc(C)c1-c1ccc2ncnc(NCc3ccc4[nH]ccc4c3)c2c1`, the “activity, negative = inhibition” value is 0.0751%.
Consider `COc1ccc(OCc2cc(C(=O)NCC3(C)COC3)no2)c(Cl)c1`, for which the “activity, negative = inhibition” value was 3.12%.
On to `O=C(NC(=S)N1CCCCC1c1cccnc1)c1ccccc1` (stereo unspecified), for which the “activity, negative = inhibition” value was -26.5%.
On to `Cc1ccccc1N1CCN(CCCN2C(=O)C3CCCCN3C2=O)CC1` (stereo unspecified), for which the “activity, negative = inhibition” value is -15.4%.
As for `O=S(=O)(c1ccc(Br)c2ccccc12)N1CCOCC1`, the “activity, negative = inhibition” value was 1.75%.
Turning to `Oc1[nH]c2ccc(Br)cc2c1N=Nc1nn[nH]n1`, the Potency is 15.8 µM (active).
Turning to `COc1cccc(N(CC(=O)NCc2ccccc2)C(=O)CCC(=O)Nc2nccs2)c1`, the “activity, negative = inhibition” value was -1.2%.
For the molecule `Cc1ccc(CC2CC(=O)N(c3cc(C)ccc3C)C2=O)cc1` (stereo unspecified), the “activity, negative = inhibition” value is -1.82%.
On to `O=C(Nc1ccc(N2CCOCC2)c(Cl)c1)c1ccc(S(=O)(=O)N2CCOCC2)cc1`, for which the “activity, negative = inhibition” value is -6.37%.
For `Cc1ccnc(NS(=O)(=O)c2ccc(NC(=O)c3ccc(S(=O)(=O)N4CCOCC4)cc3)cc2)n1`, the “activity, negative = inhibition” value was -8.56%.
Turning to `COc1ccc(CCNCc2c(-c3ccccc3)n(C)c3ccccc23)cc1`, the “activity, negative = inhibition” value is -29.6%.
Still for that read-out and setting: for `CN(Cc1ccccc1)C(=O)CSc1nc2ccccc2[nH]1` the value was -15.7%; for `Cc1ccc(Cl)c(OCC(=O)N2CCc3ccccc3C2)c1`, 5.62%.
Still for that read-out and setting: for `O=[N+]([O-])c1cccc2ncccc12` the value was -0.876%; for `Cc1ccc(C(=O)N2CC(=O)Nc3ccc(F)cc3C2c2ccc(F)cc2)cc1` (stereo unspecified), 3.84%; for `CCNc1c(NS(=O)(=O)c2ccc(C3CCCCC3)cc2)c(=O)oc2ccccc12`, -19.3%.
With `Cc1ccccc1Nc1nnc(C)c(=O)[nH]1`, the “activity, negative = inhibition” value was -0.51%.
As for `CCOC(=O)c1cc2cc3ccccc3cc2oc1=O`, the “activity, negative = inhibition” value is 7.13%.
On the same count and under the same terms, for `CCCCc1nc(NCc2ccccc2)c(C#N)c2c1CCCC2` the value was 0.951%; for `c1ccc(-c2ccc(OCCN3CCOCC3)cc2)cc1`, -28.9%.
`O=C(COc1cccc(Cl)c1)NCc1ccccc1`: the “activity, negative = inhibition” value was 15%.
For the molecule `O=C(N/C(=C/c1ccc(Cl)cc1)C(=O)N1CCCCC1)c1ccco1`, the “activity, negative = inhibition” value was 8.42%.
Take `NS(=O)(=O)c1ccccc1NC(=O)c1c(O)c2ccccc2[nH]c1=O`: the “activity, negative = inhibition” value is -2.83%.
As to `CCN(CC)S(=O)(=O)c1ccc(-c2cn3ccc(C)cc3n2)cc1`, the “activity, negative = inhibition” value is 4.66%.
As to `Cn1c(=O)[nH]c(=O)c2c1[nH]c(=S)n2Cc1ccccc1`, the Potency was 8.91 µM (active).
For `Cc1cnc(NC(=O)CSc2c(Cl)cccc2Cl)s1`, the “activity, negative = inhibition” value was 0.395%.
`COc1ccc(-c2csc(Nc3ccc(O)cc3)n2)cc1`: the “activity, negative = inhibition” value was -23%.
For `CC(C)c1ccc(/C=C2\NC(=O)NC2=O)cc1`, the “activity, negative = inhibition” value is -2.07%.
Turning to `C=C(C)CNC(=S)N/N=C/c1ccccc1OCC(=O)O`, the Potency is 17.7 µM (active).
With `Cc1nc2ccc(NC(=O)N3CCC(c4ccccc4)C3)cc2nc1C` (stereo unspecified), the “activity, negative = inhibition” value was -21.7%.
For the molecule `CN1CCCc2cc(C#N)c(=O)[nH]c21`, the Potency was 9.98 µM (active).
With `CCCCC1(C(=O)OCC)NC(c2ccc(O)cc2)C2C(=O)N(c3ccccc3)C(=O)C21` (stereo unspecified), the “activity, negative = inhibition” value is 7.01%.
For `Cc1ccc(-c2nc3ccccc3[nH]c2=O)cc1`, the “activity, negative = inhibition” value was 3.98%.
